Source: ChEMBL document CHEMBL1961873, “Compounds: GSK PKIS; Assays: Nanosyn kinase panel” (2012)

What was measured:
[1] = target: Platelet-derived growth factor receptor beta (Homo sapiens) (UniProt P09619); conditions: at 1 µM;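 note: each value is a mean percent inhibition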
[2] = target: Tyrosine-protein kinase FRK (Homo sapiens) (UniProt P42685); conditions: at 0.1 µM
[3] = target: Tyrosine-protein kinase FRK (Homo sapiens) (UniProt P42685); conditions: at 1 µM
[4] = target: Protein-tyrosine kinase 2-beta (Homo sapiens) (UniProt Q14289); conditions: at 0.1 µM
Protein-tyrosine kinase 2-beta (Homo sapiens), sequence (Q14289 whole entry, looked up): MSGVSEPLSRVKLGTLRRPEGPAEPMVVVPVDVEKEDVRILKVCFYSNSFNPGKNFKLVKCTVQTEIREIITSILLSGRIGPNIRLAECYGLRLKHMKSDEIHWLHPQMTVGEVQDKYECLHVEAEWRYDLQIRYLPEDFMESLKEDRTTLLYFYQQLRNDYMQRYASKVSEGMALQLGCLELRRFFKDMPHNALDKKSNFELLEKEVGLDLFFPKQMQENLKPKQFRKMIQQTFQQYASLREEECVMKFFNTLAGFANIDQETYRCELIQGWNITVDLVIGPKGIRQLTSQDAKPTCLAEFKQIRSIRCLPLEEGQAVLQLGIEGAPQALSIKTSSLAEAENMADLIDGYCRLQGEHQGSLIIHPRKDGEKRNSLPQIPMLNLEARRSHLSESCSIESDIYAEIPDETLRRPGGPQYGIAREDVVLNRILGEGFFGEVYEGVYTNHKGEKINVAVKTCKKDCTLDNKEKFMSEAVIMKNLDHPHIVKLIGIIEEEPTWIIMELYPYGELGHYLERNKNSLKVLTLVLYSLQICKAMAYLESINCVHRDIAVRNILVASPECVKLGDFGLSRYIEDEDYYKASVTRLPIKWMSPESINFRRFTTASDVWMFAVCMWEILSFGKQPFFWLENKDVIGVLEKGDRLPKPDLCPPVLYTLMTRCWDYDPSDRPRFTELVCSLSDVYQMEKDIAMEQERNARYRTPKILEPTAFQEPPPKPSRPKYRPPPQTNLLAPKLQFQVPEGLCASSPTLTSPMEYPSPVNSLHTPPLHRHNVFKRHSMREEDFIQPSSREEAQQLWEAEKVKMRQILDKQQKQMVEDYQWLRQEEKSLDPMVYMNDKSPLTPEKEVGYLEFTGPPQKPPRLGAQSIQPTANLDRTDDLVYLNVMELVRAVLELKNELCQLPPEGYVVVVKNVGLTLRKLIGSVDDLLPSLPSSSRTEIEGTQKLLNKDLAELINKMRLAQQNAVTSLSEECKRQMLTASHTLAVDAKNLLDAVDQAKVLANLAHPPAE

[5] = target: Protein-tyrosine kinase 2-beta (Homo sapiens) (UniProt Q14289); conditions: at 1 µM
[6] = target: Proto-oncogene tyrosine-protein kinase receptor Ret (Homo sapiens) (UniProt P07949); conditions: at 0.1 µM
Proto-oncogene tyrosine-protein kinase receptor Ret (Homo sapiens), sequence (P07949 whole entry): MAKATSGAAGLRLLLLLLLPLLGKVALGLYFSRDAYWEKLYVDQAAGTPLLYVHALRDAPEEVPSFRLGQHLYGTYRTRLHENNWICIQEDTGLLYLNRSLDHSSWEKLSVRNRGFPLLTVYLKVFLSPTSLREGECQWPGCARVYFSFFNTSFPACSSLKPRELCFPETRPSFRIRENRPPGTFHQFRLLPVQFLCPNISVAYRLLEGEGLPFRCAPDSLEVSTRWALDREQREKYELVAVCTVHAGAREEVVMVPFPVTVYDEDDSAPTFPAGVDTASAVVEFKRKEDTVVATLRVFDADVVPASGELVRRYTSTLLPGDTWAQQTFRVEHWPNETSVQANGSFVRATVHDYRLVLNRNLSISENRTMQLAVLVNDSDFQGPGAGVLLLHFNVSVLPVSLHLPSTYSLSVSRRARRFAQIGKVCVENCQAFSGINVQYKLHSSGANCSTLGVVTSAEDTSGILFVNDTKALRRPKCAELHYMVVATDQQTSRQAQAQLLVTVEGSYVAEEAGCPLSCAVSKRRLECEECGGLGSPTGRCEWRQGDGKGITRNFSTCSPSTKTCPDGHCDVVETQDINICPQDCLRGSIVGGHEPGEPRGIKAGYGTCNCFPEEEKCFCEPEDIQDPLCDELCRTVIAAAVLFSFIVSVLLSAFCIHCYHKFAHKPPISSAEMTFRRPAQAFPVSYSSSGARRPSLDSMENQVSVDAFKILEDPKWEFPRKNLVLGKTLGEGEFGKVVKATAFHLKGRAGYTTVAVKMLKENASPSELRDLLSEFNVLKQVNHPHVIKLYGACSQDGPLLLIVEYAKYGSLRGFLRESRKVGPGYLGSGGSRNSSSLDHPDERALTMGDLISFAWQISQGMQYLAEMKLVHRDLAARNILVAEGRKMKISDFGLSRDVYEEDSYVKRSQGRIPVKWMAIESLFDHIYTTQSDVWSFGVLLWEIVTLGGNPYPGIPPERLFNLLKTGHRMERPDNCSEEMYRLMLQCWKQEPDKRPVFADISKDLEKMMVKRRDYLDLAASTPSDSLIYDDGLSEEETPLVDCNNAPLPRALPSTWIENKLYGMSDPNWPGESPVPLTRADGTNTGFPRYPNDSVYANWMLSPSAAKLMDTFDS

[7] = target: Proto-oncogene tyrosine-protein kinase receptor Ret (Homo sapiens) (UniProt P07949); conditions: at 1 µM
[8] = tested on: Proto-oncogene tyrosine-protein kinase receptor Ret (Homo sapiens), P07949 [V804L]; conditions: at 0.1 µM
Proto-oncogene tyrosine-protein kinase receptor Ret (Homo sapiens), P07949 [V804L], sequence (P07949 whole entry V804L): as the sequence (P07949 whole entry) above, with V804L counted along it

[9] = tested on: Proto-oncogene tyrosine-protein kinase receptor Ret (Homo sapiens), P07949 [V804L]; conditions: at 1 µM
[10] = tested on: Proto-oncogene tyrosine-protein kinase receptor Ret (Homo sapiens), P07949 [Y791F]; conditions: at 0.1 µM
Proto-oncogene tyrosine-protein kinase receptor Ret (Homo sapiens), P07949 [Y791F], sequence (P07949 whole entry Y791F): as the sequence (P07949 whole entry) above, with Y791F counted along it

[11] = tested on: Proto-oncogene tyrosine-protein kinase receptor Ret (Homo sapiens), P07949 [Y791F]; conditions: at 1 µM
[12] = target: Macrophage-stimulating protein receptor (Homo sapiens) (UniProt Q04912); conditions: at 0.1 µM
[13] = target: Macrophage-stimulating protein receptor (Homo sapiens) (UniProt Q04912); conditions: at 1 µM
[14] = target: Proto-oncogene tyrosine-protein kinase ROS (Homo sapiens) (UniProt P08922); conditions: at 0.1 µM
Proto-oncogene tyrosine-protein kinase ROS (Homo sapiens), sequence (P08922 whole entry): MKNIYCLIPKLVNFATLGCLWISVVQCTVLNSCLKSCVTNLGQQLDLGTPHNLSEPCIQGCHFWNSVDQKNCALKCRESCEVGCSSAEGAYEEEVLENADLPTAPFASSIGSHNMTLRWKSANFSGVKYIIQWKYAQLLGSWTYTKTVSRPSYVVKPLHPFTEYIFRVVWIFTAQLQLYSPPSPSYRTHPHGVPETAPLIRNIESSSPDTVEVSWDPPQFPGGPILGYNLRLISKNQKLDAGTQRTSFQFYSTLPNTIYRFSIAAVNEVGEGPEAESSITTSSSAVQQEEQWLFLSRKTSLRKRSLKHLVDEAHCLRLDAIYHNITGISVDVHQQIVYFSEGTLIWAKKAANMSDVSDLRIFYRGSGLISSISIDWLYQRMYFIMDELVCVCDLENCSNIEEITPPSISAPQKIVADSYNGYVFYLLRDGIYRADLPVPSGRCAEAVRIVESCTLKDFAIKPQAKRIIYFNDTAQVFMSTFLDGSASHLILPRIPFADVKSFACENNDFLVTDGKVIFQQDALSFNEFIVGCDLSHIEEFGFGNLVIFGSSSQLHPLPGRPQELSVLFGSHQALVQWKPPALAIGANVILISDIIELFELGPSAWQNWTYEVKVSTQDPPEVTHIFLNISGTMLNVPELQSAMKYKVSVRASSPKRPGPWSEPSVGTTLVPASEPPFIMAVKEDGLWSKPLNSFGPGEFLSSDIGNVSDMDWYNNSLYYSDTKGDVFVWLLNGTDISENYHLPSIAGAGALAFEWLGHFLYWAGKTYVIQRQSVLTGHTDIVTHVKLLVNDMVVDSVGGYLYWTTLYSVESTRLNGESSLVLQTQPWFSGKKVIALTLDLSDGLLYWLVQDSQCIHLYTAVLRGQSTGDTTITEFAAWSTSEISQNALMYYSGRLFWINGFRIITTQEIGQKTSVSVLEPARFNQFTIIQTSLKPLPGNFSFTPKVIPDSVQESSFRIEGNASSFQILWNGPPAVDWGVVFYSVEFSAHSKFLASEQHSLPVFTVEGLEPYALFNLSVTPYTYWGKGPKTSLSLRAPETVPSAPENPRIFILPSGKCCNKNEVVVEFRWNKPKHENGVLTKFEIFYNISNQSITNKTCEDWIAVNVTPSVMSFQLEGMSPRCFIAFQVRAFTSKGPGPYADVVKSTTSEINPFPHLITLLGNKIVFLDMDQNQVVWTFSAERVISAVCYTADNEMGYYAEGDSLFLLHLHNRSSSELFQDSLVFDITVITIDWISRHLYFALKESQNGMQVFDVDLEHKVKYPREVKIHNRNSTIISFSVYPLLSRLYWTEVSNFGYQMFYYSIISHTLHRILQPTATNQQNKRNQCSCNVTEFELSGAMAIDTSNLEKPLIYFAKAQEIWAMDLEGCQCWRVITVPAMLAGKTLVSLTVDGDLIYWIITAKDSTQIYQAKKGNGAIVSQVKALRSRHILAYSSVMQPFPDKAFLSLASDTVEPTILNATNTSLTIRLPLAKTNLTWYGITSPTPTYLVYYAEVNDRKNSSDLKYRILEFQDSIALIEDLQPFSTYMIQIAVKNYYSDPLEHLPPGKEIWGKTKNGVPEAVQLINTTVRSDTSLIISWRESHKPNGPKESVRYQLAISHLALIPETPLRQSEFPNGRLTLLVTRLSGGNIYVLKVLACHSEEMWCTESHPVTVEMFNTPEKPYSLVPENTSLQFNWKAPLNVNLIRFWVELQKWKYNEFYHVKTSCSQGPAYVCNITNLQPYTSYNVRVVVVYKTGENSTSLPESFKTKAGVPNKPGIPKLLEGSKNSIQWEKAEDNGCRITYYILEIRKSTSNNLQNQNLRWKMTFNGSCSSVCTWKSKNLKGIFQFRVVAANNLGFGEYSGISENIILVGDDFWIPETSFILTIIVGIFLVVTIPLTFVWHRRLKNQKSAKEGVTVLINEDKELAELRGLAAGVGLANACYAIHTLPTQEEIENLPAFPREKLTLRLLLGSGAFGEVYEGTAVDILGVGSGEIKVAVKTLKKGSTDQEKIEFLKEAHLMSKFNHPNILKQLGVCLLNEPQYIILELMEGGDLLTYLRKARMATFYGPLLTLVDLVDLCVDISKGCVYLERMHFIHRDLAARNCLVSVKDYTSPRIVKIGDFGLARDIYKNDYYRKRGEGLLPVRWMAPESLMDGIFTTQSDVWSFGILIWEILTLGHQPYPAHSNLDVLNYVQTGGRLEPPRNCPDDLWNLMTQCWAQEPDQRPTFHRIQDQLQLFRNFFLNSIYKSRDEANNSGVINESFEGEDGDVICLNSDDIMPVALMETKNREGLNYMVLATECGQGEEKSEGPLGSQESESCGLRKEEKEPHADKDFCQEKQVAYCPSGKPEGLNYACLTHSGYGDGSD

[15] = target: Proto-oncogene tyrosine-protein kinase ROS (Homo sapiens) (UniProt P08922); conditions: at 1 µM
[16] = target: Proto-oncogene tyrosine-protein kinase Src (Homo sapiens) (UniProt P12931); conditions: at 0.1 µM
[17] = target: Proto-oncogene tyrosine-protein kinase Src (Homo sapiens) (UniProt P12931); conditions: at 1 µM
[18] = target: Tyrosine-protein kinase Srms (Homo sapiens) (UniProt Q9H3Y6); conditions: at 0.1 µM
Tyrosine-protein kinase Srms (Homo sapiens), sequence (Q9H3Y6 whole entry): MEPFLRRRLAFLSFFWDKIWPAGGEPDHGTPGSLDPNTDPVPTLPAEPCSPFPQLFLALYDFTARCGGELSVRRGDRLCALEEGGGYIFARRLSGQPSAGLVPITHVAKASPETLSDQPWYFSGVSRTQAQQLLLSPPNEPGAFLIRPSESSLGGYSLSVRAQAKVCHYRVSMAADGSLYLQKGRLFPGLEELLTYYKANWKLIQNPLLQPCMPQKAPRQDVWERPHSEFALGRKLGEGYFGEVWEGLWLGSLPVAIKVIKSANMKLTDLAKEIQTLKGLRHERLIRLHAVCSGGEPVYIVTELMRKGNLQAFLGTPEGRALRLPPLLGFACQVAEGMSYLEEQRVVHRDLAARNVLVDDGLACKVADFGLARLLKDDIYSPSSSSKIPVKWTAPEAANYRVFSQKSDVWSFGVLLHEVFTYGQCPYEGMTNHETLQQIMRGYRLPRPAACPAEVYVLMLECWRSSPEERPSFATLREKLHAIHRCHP

[19] = target: Tyrosine-protein kinase Srms (Homo sapiens) (UniProt Q9H3Y6); conditions: at 1 µM
[20] = target: Tyrosine-protein kinase SYK (Homo sapiens) (UniProt P43405); conditions: at 0.1 µM;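 note: reported percentages are mean inhibition values for SYK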

Cc1cccc(-c2n[nH]cc2-c2ccc3ncccc3n2)n1
inhibition [1]: 26.5%
inhibition [2]: 1.55%
inhibition [3]: -0.81%
inhibition [4]: -4.16%
inhibition [5]: 0.67%
inhibition [6]: 1.65%
inhibition [7]: 15.1%
inhibition [8]: -1.82%
inhibition [9]: 2.72%
inhibition [10]: 3.64%
inhibition [11]: 18.7%
inhibition [12]: 3.7%
inhibition [13]: 1.79%
inhibition [14]: 1.26%
inhibition [15]: 4.08%
inhibition [16]: 2.63%
inhibition [17]: 3.67%
inhibition [18]: 0.03%
inhibition [19]: 3.34%
inhibition [20]: 1.27%

COc1ccc(-c2ccncc2)cc1C(N)=O
inhibition [1]: 11.4%
inhibition [2]: 4.92%
inhibition [3]: 5.68%
inhibition [4]: 5.98%
inhibition [5]: 11.3%
inhibition [6]: 3.52%
inhibition [7]: 6.29%
inhibition [8]: 2.72%
inhibition [9]: 9.41%
inhibition [10]: 4.39%
inhibition [11]: 6.78%
inhibition [12]: 9.12%
inhibition [13]: 1.15%
inhibition [14]: 5.72%
inhibition [15]: 17.5%
inhibition [16]: 11.3%
inhibition [17]: 12.4%
inhibition [18]: -0.54%
inhibition [19]: -5.88%
inhibition [20]: -1.18%

O=C1NC(=O)C(c2ccc(Cl)cc2)=C1Nc1ccc(Cl)c(C(=O)O)c1
inhibition [1]: 6.67%
inhibition [2]: -0.84%
inhibition [3]: 0.85%
inhibition [4]: -2.28%
inhibition [5]: 3.24%
inhibition [6]: 3.14%
inhibition [7]: 2.98%
inhibition [8]: 0.34%
inhibition [9]: -0.69%
inhibition [10]: 0.25%
inhibition [11]: -1.73%
inhibition [12]: -4.02%
inhibition [13]: 2.12%
inhibition [14]: 1.45%
inhibition [15]: 3.13%
inhibition [16]: 0.48%
inhibition [17]: -1.52%
inhibition [18]: 0.85%
inhibition [19]: 2.75%
inhibition [20]: -1%

Fc1cccc(COc2ccc(Nc3ncnc4sc(-c5cccs5)cc34)cc2Cl)c1
inhibition [1]: 4.24%
inhibition [2]: 1.12%
inhibition [3]: 2.35%
inhibition [4]: -5.04%
inhibition [5]: 3.37%
inhibition [6]: 3.97%
inhibition [7]: 0.68%
inhibition [8]: 0.76%
inhibition [9]: 2.26%
inhibition [10]: 1.05%
inhibition [11]: 2.09%
inhibition [12]: -5.24%
inhibition [13]: -0.08%
inhibition [14]: 5.26%
inhibition [15]: 4.79%
inhibition [16]: 2.2%
inhibition [17]: 2.77%
inhibition [18]: -1.04%
inhibition [19]: -1.24%
inhibition [20]: 0.32%

COC(=O)Nc1nc2cc(Oc3ccc(NC(=O)Nc4cccc(C(=O)O)c4)cc3)ccc2[nH]1
inhibition [1]: 16.2%
inhibition [2]: 0.4%
inhibition [3]: 0.91%
inhibition [4]: -5.8%
inhibition [5]: 6.37%
inhibition [6]: 7.47%
inhibition [7]: 14.1%
inhibition [8]: 2.8%
inhibition [9]: 15%
inhibition [10]: 1.53%
inhibition [11]: 26.3%
inhibition [12]: 0.89%
inhibition [13]: 5.64%
inhibition [14]: -2.86%
inhibition [15]: 3.11%
inhibition [16]: 1.83%
inhibition [17]: 7.71%
inhibition [18]: 0.44%
inhibition [19]: 0.74%
inhibition [20]: 5.41%

Cc1ccc(NC(=O)c2ccnc(N3CCCC3)c2)cc1-c1ccc(C(=O)NCC2CC2)cc1
inhibition [1]: 13.4%
inhibition [2]: 2.28%
inhibition [3]: 2.38%
inhibition [4]: 12.2%
inhibition [5]: 9.43%
inhibition [6]: 6.99%
inhibition [7]: 9.44%
inhibition [8]: 8.29%
inhibition [9]: 9.54%
inhibition [10]: 10.7%
inhibition [11]: 11.4%
inhibition [12]: 8.6%
inhibition [13]: 6.95%
inhibition [14]: 6.76%
inhibition [15]: 12%
inhibition [16]: 4.44%
inhibition [17]: 9.16%
inhibition [18]: -3.02%
inhibition [19]: -4.02%
inhibition [20]: -0.79%

COc1ccc2cc(-c3c(-c4ccncc4)nc(-c4ccc([S+](C)[O-])cc4)n3C)ccc2c1 (stereo not given)
inhibition [1]: 4.23%
inhibition [2]: 2.23%
inhibition [3]: 1.18%
inhibition [4]: 3.6%
inhibition [5]: 4.13%
inhibition [6]: 4.55%
inhibition [7]: 8.7%
inhibition [8]: 3.54%
inhibition [9]: -0.15%
inhibition [10]: 5.77%
inhibition [11]: -4.94%
inhibition [12]: 4.56%
inhibition [13]: 4.27%
inhibition [14]: 4.08%
inhibition [15]: 5.77%
inhibition [16]: 4.77%
inhibition [17]: 8.58%
inhibition [18]: -0.98%
inhibition [19]: -1.29%
inhibition [20]: -1.34%
